Screening results deposited in PubChem by The Scripps Research Institute Molecular Screening Center.
A selection: hits, their analogues and other compounds. The true share with any hit is near 2.3%.
M1 PAM parental = nonselective activator or artifact in parental CHO-K1 calcium assay; ATP EC20, Fluo-8 calcium fluorescence; 0% at ATP EC20, 100% at ATP max; activation, % at 3 µM; 360,000 compounds, 0.02% hits;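 active means activation above the run cutoff, the mean activation of all test compounds plus 3 SD, cut at about 40% in these data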;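 further: peak over basal fluorescence ratio in a 140 s read after ATP addition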
CHRM1 agonist = human M1 muscarinic receptor agonism; 360,000 compounds, 0.33% hits; P11229; CHO-K1 hM1, Fluo-8 calcium fluorescence, agonist mode; 0% DMSO, 100% acetylcholine EC100; activation, % at 3 µM;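 active means activation above the run's mean compound activation plus 3 SD, cut at about 16% in these data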;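 further: peak over basal fluorescence ratio within a 140 s kinetic read after compound addition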
Target sequence (P11229 whole entry, looked up): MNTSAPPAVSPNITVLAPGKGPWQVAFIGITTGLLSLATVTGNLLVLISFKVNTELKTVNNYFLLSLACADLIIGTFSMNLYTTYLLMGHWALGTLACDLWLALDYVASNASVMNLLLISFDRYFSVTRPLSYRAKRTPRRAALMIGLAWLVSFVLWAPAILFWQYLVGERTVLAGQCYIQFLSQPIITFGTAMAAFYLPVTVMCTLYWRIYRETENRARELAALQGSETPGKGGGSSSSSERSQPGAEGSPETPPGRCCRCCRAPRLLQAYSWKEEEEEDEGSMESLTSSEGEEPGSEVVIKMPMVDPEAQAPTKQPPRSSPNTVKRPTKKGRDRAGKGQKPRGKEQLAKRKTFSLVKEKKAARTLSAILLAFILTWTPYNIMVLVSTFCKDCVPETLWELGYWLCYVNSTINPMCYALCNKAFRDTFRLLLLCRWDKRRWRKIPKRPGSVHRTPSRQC
M1 ag parental = nonselective activator or artifact in parental CHO-K1 cells; Fluo-8 calcium fluorescence; scaled to maximal ATP response, vehicle zero; activation, % at 3 µM; 360,000 compounds, 0.48% hits; AID 602248; in the data active means activation above about 15%;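 further: untransfected CHO-K1 host cells lacking M1 receptor as counterscreen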
CHRM1 PAM = positive allosteric modulators of human M1 muscarinic receptor; CHO-K1 hM1, Fluo-8 calcium fluorescence, ACh EC20; 0% = ACh EC20, 100% = maximal ACh; activation, % at 3 µM; P11229; AID 588819; 360,000 compounds, 0.088% hits; in the data active means activation above about 19%, passing the limit was not always enough
M1 antag = blocks human M1 muscarinic receptor; CHO-K1 hM1, Fluo-8 calcium fluorescence, ACh EC80 antagonist; P11229; 360,000 compounds, 1.3% hits; AID 588852; inhibition, % at 3 µM;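 active means percent inhibition above its own plate's cutoff, namely the mean of that plate's compound wells plus 3 SD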;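 further: peak over basal fluorescence ratio during 140 s after agonist addition; 0% = ACh EC80 plus DMSO and 100% = DMSO alone without agonist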
CHO-K1 Ca antag = nonselective inhibitor or artifact in parental CHO-K1 cells. ATP-induced calcium, Fluo-8 fluorescence. 360,000 compounds, 0.6% hits. inhibition, % at 3 µM. AID 602250;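 active means inhibition above a per-plate cutoff, the plate's mean sample inhibition plus 3 SD, cut at about 24% in these data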;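 further: 0% = DMSO plus EC80 ATP and 100% = DMSO alone without ATP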
Numbers without * were called inactive; nt = no result shown.

SMILES	M1 PAM parental	CHRM1 agonist	M1 ag parental	CHRM1 PAM	M1 antag	CHO-K1 Ca antag
COc1ccccc1N1C(=O)C2C(C(=O)c3ccccc3)=NN(c3ccc(Br)cc3)C2C1=O (stereo not drawn)	-1.4	-0.6	31.4*	10.1	-6.5	30.1*
O=[N+]([O-])c1ccccc1/C=C/CN1CCCCC1	17.4	-8.1	0.5	-21.4	45.1*	-8.1
CC1(OC(=O)C2CCCC2)C(=O)C=C2C=C(c3ccsc3)N(C3CCCCC3)C=C2C1=O (stereo not drawn)	-5.9	-4.4	-0.4	-12.0	9.8	5.8
O=C(Cc1ccc(S(=O)(=O)N2CCOCC2)s1)N1CCN(S(=O)(=O)c2ccccc2[N+](=O)[O-])CC1	-2.4	-4.1	3.2	-14.5	31.6*	-6.6
CCCCN(C)CCCNC(=O)c1cn(CC)c2ccc(S(=O)(=O)N3CCc4ccccc4C3)cc2c1=O	-9.0	-6.6	-0.9	-18.4	42.6*	0.6
O=C(CCCN1C(=O)NC2(CCCC2)C1=O)Nc1ccc(F)cc1	1.0	-1.1	0.1	8.5	9.9	3.6
COc1cc(C#N)ccc1OC(=O)C1CCN(C(=O)c2ccc(F)cc2)CC1	-2.6	-0.8	2.3	12.5	-27.3	-1.5
CS(=O)(=O)NCCNc1ccc(Cl)cc1[N+](=O)[O-]	11.1	-5.4	5.8	-20.4	23.4*	-1.3
CCOC(=O)N1CCN(C(=O)c2cc(COc3ccc4ncccc4c3)on2)CC1	-12.8	4.0	4.4	-4.5	5.2	24.9*
Cc1cc(C)c[n+](CC(=O)c2cc3ccccc3oc2=O)c1	-4.5	-6.9	-0.2	-21.7	93.2*	1.7
CCCCCCCCCCCCCCCCn1cc[n+](C)c1	2.4	-10.2	-0.2	-29.7	41.9*	6.8
Cc1ccccc1NC(=O)CSc1nn2c(=O)c(C)nnc2s1	-11.0	-4.0	0.0	6.8	-1.2	1.6
CC1(C)C2CCC1(CS(=O)(=O)NCc1ccc(Cl)cc1Cl)C(=O)C2 (stereo not drawn)	15.0	-6.0	3.0	3.4	-7.2	-20.3
COc1ccc(NS(=O)(=O)c2ccc(C(=O)N(C)Cc3cccs3)cc2)cc1	-1.1	25.3*	20.2*	-7.3	1.7	-8.2
Cc1ccc(NC(=O)COCC(=O)Nc2ccc(F)cc2)cc1	-6.1	-0.9	0.0	12.9	-13.9	-13.5
CCOC(=O)c1ccc(Nc2ncnc3nc[nH]c23)cc1	16.5	-1.2	3.2	-0.8	3.6	-9.5
O=C1/C(=C/c2ccc(O)c(O)c2)SC(=S)N1Nc1ccccc1	-3.1	12.9	11.2	-2.6	15.3	18.0
O=C(CN1CCCCCC1)NN(Cc1ccccc1)c1ccccc1	16.9	-8.1	1.1	-22.9	55.8*	1.1
Nc1nc(Nc2ccccc2)nc(N2CCOCC2)c1[N+](=O)[O-]	7.5	0.7	0.7	5.1	-1.7	-1.2
CC1CCC(NC(=O)c2cccc(S(=O)(=O)N3CCN(c4ccc(F)cc4)CC3)c2)CC1 (stereo not drawn)	17.7	-2.1	1.0	5.1	2.6	-9.1
COc1cccc(-c2ccc3nccn3c2)c1	-14.1	-8.9	0.1	-8.9	22.9	28.4*
Cc1cc(C)c2cc(CN(CCO)C(=O)Nc3ccc(F)cc3)c(=O)[nH]c2c1	-7.0	-1.7	-0.4	2.4	-4.8	25.8*
COc1ccc(NS(=O)(=O)c2ccc(N3CCOCC3)c(N)c2)cc1	-7.1	5.9	13.0	-14.4	30.9*	13.2
COc1ccccc1-[n+]1c(C)cc(/C=C2\Sc3ccccc3N2C)cc1C	-6.6	36.1*	33.8*	-24.4	82.8*	51.5*
Cc1ccc(Cc2c(C)nc3nc(SCC(=O)NCCCN4CCCCC4)nn3c2C)cc1	15.4	-11.3	1.5	-25.1	26.4*	-6.2
SMILES	M1 PAM parental	CHRM1 agonist	M1 ag parental	CHRM1 PAM	M1 antag	CHO-K1 Ca antag
CCCCNC(=O)C1(C)CCN1C(=O)c1cccc2c1OCCO2 (stereo not drawn)	16.2	-3.2	0.8	0.2	-6.0	-14.9
CCOC(=O)c1c(NC(=O)CN(CC)CC)sc2c1CCN(C(=O)OCC)C2	6.3	-1.7	-0.2	0.3	-16.0	-19.4
Cc1cc2cc(CNC(=O)c3ccc(S(=O)(=O)N4CCCCC4)cc3)ccc2n1C	-1.3	-10.6	1.8	-13.1	12.6	3.6
CC1Oc2ccccc2C=C1/C=N\NC(=O)c1cccnc1 (stereo not drawn)	13.2	-0.1	1.1	21.4	-20.3	-6.9
O=[N+]([O-])c1ccc(N/N=C/C=C/c2ccco2)cc1	-3.7	11.6	20.7*	-13.9	35.3	19.1
CCN(CC)c1nc2c(c(=O)[nH]c(=O)n2C)n1CCCc1ccccc1	9.1	-2.8	2.6	3.3	-2.4	-2.2
Cc1noc(C)c1S(=O)(=O)N1CCN(c2ccc(Cl)cc2)CC1	12.8	-4.0	0.5	0.9	-5.3	-11.5
COc1ccccc1NC(=O)c1ccccc1-c1nc(-c2ccccc2OC)no1	22.7	-0.2	4.8	-11.3	29.3*	-0.1
CC1(OC(=O)C2CCCC2)C(=O)C=C2C=C(c3ccsc3)N(CC3CC3)C=C2C1=O (stereo not drawn)	-11.4	-13.1	-0.4	-39.3	67.0*	6.7
CC(C)c1cc(C(C)C)c(S(=O)(=O)N2CCNCC2)c(C(C)C)c1	2.0	0.4	0.2	14.6	-8.5	-4.8
O=C(COC(=O)C1CC2C=CC1C2)Nc1cccc(S(=O)(=O)N2CCCCCC2)c1 (stereo not drawn)	-4.8	-2.2	15.7*	-11.8	17.0	18.6
Clc1ccc(CN2C3=NCCCN3c3ccccc32)cc1Cl	-6.2	-13.8	0.1	-12.3	-2.1	6.4
Cc1ccccc1SCC(=O)OCC(=O)Nc1sccc1C(N)=O	5.7	-2.3	15.5*	-16.1	25.7	27.9*
COc1ccc(CCNC(=O)c2sc3ccccc3c2Cl)cc1OC	14.4	-6.8	3.1	2.6	-4.3	0.9
S=C(Nc1cccc2ccccc12)NN1CCCCCC1	-11.1	-6.8	-0.4	-20.9	40.7*	-0.3
CCOc1ccc(NC(=O)CSc2ncn[nH]2)cc1	18.8	-3.7	0.9	3.9	-6.5	-6.3
CCOc1cc(CNCc2ccncc2)cc(Cl)c1OC	26.7	-1.9	0.9	12.7	-7.3	-13.1
Cc1cc(C)c2c(CN3CCCC3)cc(=O)oc2c1	-7.5	0.5	-1.0	15.1	-0.9	29.8*
c1ccc2c(c1)[nH]c1c(N3CCC4(CC3)OCCO4)ncnc12	18.1	2.4	7.2	-6.3	8.0	-12.7
